Screening results from PubChem BioAssay.
Hits are enriched below; roughly 5.7% of the tested compounds scored in any of these assays.
hcDAF-12 act: H. contortus DAF-12 nuclear receptor activators, primary screen, cell-based, luminescence, HEK293, lit1-tk-luc reporter; AID 652067, 2013; 1.4% of 370,000 active; HEK293 hcDAF-12 lit1-tk-luc reporter; 0% DMSO, 100% Δ7-dafachronic acid; activation, % at 6.8 µM;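 active = activation above the mean of all tested compounds plus 3 SD, cut at about 5.5% in these data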;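 also: 100% = response to 3 µM Δ7-dafachronic acid high control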
AHR activator: AHR activators, primary screen, cell-based, luminescence, luciferase reporter, human; AHR-responsive luciferase reporter cells; activation, % at 5 µM; AID 2796, 2010; Aryl hydrocarbon receptor (Homo sapiens), P35869; 2.5% of 320,000 active; in the data active = activation above about 47%;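 also: 0% = vehicle wells and 100% = reference agonist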
Target sequence (P35869 whole entry, looked up): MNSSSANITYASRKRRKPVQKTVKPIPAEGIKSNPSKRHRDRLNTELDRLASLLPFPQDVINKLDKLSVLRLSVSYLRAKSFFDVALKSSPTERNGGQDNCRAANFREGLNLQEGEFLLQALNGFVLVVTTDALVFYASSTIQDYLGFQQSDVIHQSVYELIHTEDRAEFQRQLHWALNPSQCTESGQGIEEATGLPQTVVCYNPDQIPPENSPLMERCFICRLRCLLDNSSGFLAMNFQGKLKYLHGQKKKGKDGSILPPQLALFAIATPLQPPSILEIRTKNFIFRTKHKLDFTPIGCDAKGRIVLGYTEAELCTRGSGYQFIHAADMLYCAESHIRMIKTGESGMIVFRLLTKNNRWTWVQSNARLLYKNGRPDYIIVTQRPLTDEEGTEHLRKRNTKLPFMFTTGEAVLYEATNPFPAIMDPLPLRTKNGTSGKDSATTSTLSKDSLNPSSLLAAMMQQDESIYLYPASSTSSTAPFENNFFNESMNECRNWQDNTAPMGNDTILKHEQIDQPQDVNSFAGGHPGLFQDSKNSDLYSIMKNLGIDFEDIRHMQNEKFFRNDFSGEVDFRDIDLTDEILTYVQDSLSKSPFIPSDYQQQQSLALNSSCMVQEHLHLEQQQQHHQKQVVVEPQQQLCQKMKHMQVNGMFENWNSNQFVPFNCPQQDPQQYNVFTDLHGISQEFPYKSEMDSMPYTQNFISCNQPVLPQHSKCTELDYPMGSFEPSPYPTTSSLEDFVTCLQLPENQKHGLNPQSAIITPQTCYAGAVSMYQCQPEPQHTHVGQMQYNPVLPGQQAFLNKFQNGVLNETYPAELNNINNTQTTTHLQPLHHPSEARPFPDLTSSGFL
DAX1 inh-1: DAX1 (NR0B1) inhibitors, primary screen, cell-based, HEK293, Gal4-DAX1, luciferase luminescence; Nuclear receptor subfamily 0 group B member 1 (Homo sapiens), P51843; HEK293 Gal4-DAX1 luciferase reporter; inhibition, % at 6.75 µM; 0.99% of 340,000 active;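 active = inhibition above the mean over all tested compounds plus 3 SD, cut at about 4.2% in these data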;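 also: 0% = DAX1-transfected cells with DMSO and 100% = empty-vector control cells with DMSO; inhibition shows as a rise in luminescence from relieved DAX1 repression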
DAX1 inh-2: DAX1 (NR0B1) inhibitors on StAR promoter, primary screen, cell-based, luminescence, SF-1 (NR5A1), full-length DAX-1. HEK293T StAR-luciferase reporter, SF-1/DAX-1 repression relief. inhibition, % at 6.8 µM. 1.1% of 370,000 active. AID 652010, 2013;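 active = inhibition above the mean over all tested compounds plus 3 SD, cut at about 3.6% in these data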;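 also: 0% = DAX-1 cells with DMSO and 100% = cells lacking DAX-1 with DMSO; higher inhibition means more luminescence from relief of DAX-1 repression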
hgDAF-12 ag: H. glycines DAF-12 receptor agonists, primary screen, cell-based, luminescence, HEK293, GAL4 fusion, UAS-luciferase; 1.8% of 370,000 active; Nuclear hormone receptor DAF-12 (Heterodera glycines), GAL4 fusion; activation, % at 6.8 µM; HEK293 GAL4-hgDAF12 UAS-luciferase reporter, agonist luminescence; normalized to butyrate control; AID 687014, 2013;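 active = activation above a cutoff set at the mean of all screened compounds plus 3 SD, cut at about 10% in these data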;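 also: 0% = DMSO wells and 100% = sodium butyrate wells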
ssDAF-12 act: S. stercoralis DAF-12 nuclear receptor activators, primary screen, cell-based, luminescence, HEK293, GRIP1 co-expression, lit1-tk-luc; Nuclear hormone receptor DAF-12 (Strongyloides stercoralis); HEK293 ssDAF-12/GRIP1 lit1-tk-luc reporter; % of 3 µM dafachronic acid response; activation, % at 6.8 µM; 1% of 370,000 active; AID 652126, 2013;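 active = activation above the mean over all tested compounds plus 3 SD, cut at about 0.9% in these data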;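 also: 0% = DMSO-only wells and 100% = 3 µM delta7-dafachronic acid wells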
AHR act confirm: AHR activators, confirmation, cell-based, luminescence, luciferase reporter, human. shares compounds with AHR activator. human cells, AHR-responsive luciferase reporter. activation, % at 9 µM. 87% of 2,300 active. AID 2845, 2010; in the data active = activation above about 49%;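 also: HepG2 hepatoma cells carrying a DRE-driven firefly luciferase reporter; 0% = vehicle wells and 100% = reference agonist wells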
PXR act counter: human PXR activators, counter-screen for AHR activator project, cell-based, luciferase luminescence; shares compounds with AHR activator; cell-based PXR reporter; activation, % at 11.6 µM; 88% of 2,300 active; in the data active = activation above about 11%;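 also: human hepatoma DPX-2 cells expressing full-length human PXR; 0% = DMSO and 100% = reference agonist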
DAX1 conf: DAX1 (NR0B1) inhibitors relieving SF-1 repression, confirmation, cell-based, luminescence, HEK293T, full-length DAX-1, SF-1 activated StAR promoter | shares compounds with DAX1 inh-2 | HEK293T StAR-promoter luciferase reporter, SF-1/DAX-1 repression | inhibition, % at 6.8 µM | 87% of 2,400 active;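 active = inhibition above the average of every tested compound plus 3 SD, cut at about 3.8% in these data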;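 also: 0% = DAX-1 cells with DMSO and 100% = no DAX-1 control cells with DMSO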
SF1 mutant ctr: StAR reporter signal changes without DAX1, counter-screen for DAX1 inhibitor project, cell-based, luminescence, AF-2 mutant SF-1, transactivation; HEK293 StAR-luciferase, SF-1 AF2 mutant; shares compounds with DAX1 inh-2; inhibition, % at 6.8 µM; AID 652136, 2013; 78% of 2,400 active;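 active = inhibition above the mean of all tested compounds plus 3 SD, cut at about 3% in these data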;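 also: 0% = DAX-1 transfected cells with DMSO and 100% = cells without DAX-1 with DMSO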
LXR ag: LXR agonists, Gal4 luciferase reporter, confirmation, counter-screen for hcDAF-12 agonist project, cell-based, luminescence, HEK293, H. contortus campaign. shares compounds with hcDAF-12 act. HEK293 Gal4-LXR tk-luc reporter, 24 h; normalized: DMSO 0%, positive control 100%. activation, % at 6.8 µM. 3,400 tested, under 10 active. AID 743027, 2013;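 active = mean percent activation of the reporter above a cutoff set as the average over tested compounds plus their standard deviation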
hcDAF12 ag: H. contortus DAF-12 receptor agonists, confirmation, cell-based, luminescence, HEK293, lit1-tk-luc, triplicate | HEK293 hcDAF-12 lit1-tk-luc reporter; % of Δ7-dafachronic acid response | activation, % at 6.8 µM | shares compounds with hcDAF-12 act | 61% of 3,400 active;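 active = mean activation across triplicate tests above the threshold derived from the earlier primary screen, cut at about 5.5% in these data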;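 also: 0% = DMSO only wells and 100% = 3 µM Δ7-dafachronic acid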
Numbers without * were called inactive; / = not tested or not shown.

SMILES | hcDAF-12 act | AHR activator | DAX1 inh-1 | DAX1 inh-2 | hgDAF-12 ag | ssDAF-12 act | AHR act confirm | PXR act counter | LXR ag | hcDAF12 ag | others
CCCCc1nnc(NC(=O)C(=O)OCC)s1 | 0 | -2 | 0 | 1 | 2 | -1 | / | / | / | /
CSc1sc(C(=O)NNC(C)=O)c2c1C=CCC2 | 0 | 2 | / | 1 | 1 | -2 | / | / | / | /
Cc1cc(C)n2cc(-c3ccc(Cl)cc3)c(C(=O)O)c2n1 | 10* | 96* | 1 | 3 | 8 | 1.4* | 106* | / | 1 | 9.3*
Cc1ccc(NC(=O)c2oc3ccccc3c2C)nc1 | 8.5* | 139* | 2 | 8.2* | 13* | 3.3* | 141* | 14* | 1 | 16* | DAX1 conf=8.4*;SF1 mutant ctr=5.5*
Nc1nc(-c2ccccc2)nc2sc3c(c12)CCCC3 | 21* | 92* | 2 | 8.3* | 18* | 3.0* | 89* | 54* | 2 | 17* | DAX1 conf=17*;SF1 mutant ctr=6.5*
Nc1c(C(=O)c2ccccc2)oc2ccc(Br)cc12 | 9.9* | 79* | 5.7* | 4.3* | 13* | 1.3* | 120* | 12* | 1 | 8.3*
Cc1ccccc1NC(=O)/C(C#N)=C\c1ccsc1 | 7.4* | 84* | 1 | 0 | 7 | -1 | 50* | 62* | 0 | 6.9*
CN(NS(C)(=O)=O)c1c(C#N)c(C(F)(F)F)nn1C | 1 | 2 | 0 | 0 | 1 | -1 | / | / | / | /
Cc1ccc(C(=O)c2oc3ccccc3c2N)cc1 | 9.5* | 113* | 2 | 1 | 11* | 1 | 138* | 22* | 1 | 9.7*
N/C(=N\OC(=O)c1cccc(Br)c1)c1ccccn1 | 17* | 99* | -3 | 8.9* | 3 | 1.4* | 95* | 4 | 1 | 12* | DAX1 conf=17*;SF1 mutant ctr=11*
Cc1nc(C)c(C(=O)N2CCCC(C(=O)c3ccc4ccccc4c3)C2)s1 (centres undefined) | -1 | -4 | 0 | -2 | -2 | -1 | / | / | / | /
Cc1ccccc1-c1nc(-c2ccc(Br)o2)no1 | 17* | 102* | 4 | 1 | 10 | 2.3* | 127* | 49* | 1 | 12*
Cc1ccc(-n2c(C)nc3oc4ccccc4c(=O)c3c2=O)cc1 | 12* | 91* | 2 | 4.5* | 10 | 1.8* | 99* | 11* | 0 | 9.2* | DAX1 conf=8.5*;SF1 mutant ctr=6.1*
CCc1ccc(OCC(=O)NNC(=S)NC(=O)C2CCCCC2)c(Br)c1 | 0 | 3 | 0 | 1 | 1 | -1 | / | / | / | /
COc1ccc(OC)c(/C=C/C(=O)c2ccc(Cl)cc2)c1 | -2 | -2 | -1 | -2 | 0 | -1 | / | / | / | /
N/C(=N\OC(=O)c1cccc2ccccc12)c1ccc(Br)cc1 | 8.9* | 96* | -2 | 0 | -1 | 2.2* | 99* | 15* | 0 | 4
O=c1oc2ccccc2c(O)c1C=NCc1ccccn1 | 0 | 2 | 0 | 0 | 0 | -2 | / | / | / | /
O=C(/C=C/c1cccc([N+](=O)[O-])c1)N1CCN(C(=O)c2ccco2)CC1 | -1 | 1 | -2 | 0 | 1 | -2 | / | / | / | /
Cn1cc(SCC(=O)NCC2CCCO2)c2ccccc21 (centres undefined) | 2 | 10 | 1 | -1 | 0 | -1 | / | / | / | /
Nc1ccc(N=Nc2ccccc2)c2cccnc12 | 7.4* | 94* | 2 | 0 | 6 | 1 | 84* | 12* | 0 | 9.5*
CS(=O)(=O)N(Cc1ccc(Cl)cc1)c1ccc(C(=O)NCCSc2ccccn2)cc1 | -4 | 3 | -1 | -1 | -4 | -1 | / | / | / | /
Cc1nc2nc(-c3cccs3)cn2nc1C | 3 | 13 | 0 | 3 | 8 | 0 | / | / | / | /
CCCc1cc(=O)n2[nH]c(-c3cccc(Br)c3)cc2n1 | 7.7* | 160* | 5.6* | 1 | 8 | -1 | 166* | 35* | 1 | 7.3*
O=C(Cc1cccs1)NCCc1ccc(F)cc1 | 2 | 11 | 3 | 0 | -2 | -1 | / | / | / | /
COc1ccc(S(=O)(=O)N2CCCCC2)cc1NC(=O)Cc1c[nH]c2ccccc12 | 0 | 14 | -2 | -1 | 1 | -1 | / | / | / | /
O=C(/C=C/Nc1ccc(F)cc1F)c1cccs1 | 12* | 86* | -3 | 6.1* | 21* | 2.4* | 108* | 86* | 1 | 15* | DAX1 conf=8.3*;SF1 mutant ctr=2
COc1cc(C(=O)NCC(=O)Nc2c(C)cccc2C)ccc1OCc1ccccc1 | 1 | 0 | 2 | 0 | 0 | 0 | / | / | / | /
O=c1[nH]c(-[n+]2ccc3ccccc3c2)c(/C=N/N=C(\[O-])c2ccccc2)s1 | 9.0* | 84* | 1 | 2 | 8 | 1 | 50* | 20* | 0 | 1
